Potency data for 28 molecules are collected here from PubChem BioAssay AID588397 (National Center for Advancing Translational Sciences (NCATS), 2011).

Molecules are shown by their SMILES. About 1,000 (77%) of roughly 1,300 compounds were called active. Inconclusive results (about 7%) are left out. Calls follow the shape of the dose curve; as a rule, active = well fitted inhibition curve with a large enough effect; inconclusive = small, poorly fitted or top-dose-only effect; inactive = no such curve, though single readings can be large or run the other way. So high a share suggests a set chosen from earlier hits. Some of the results follow.
Potency is read from the fitted curve at half-maximal effect.

A short description of this assay: qHTS of small molecules that selectively kill Giardia lamblia: Hit Validation.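 Also: viability measured as ATP content by luminescence so killing lowers signal; nearly all actives have a fitted effect of over 65% in size.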 The following applies: Giardia lamblia trophozoite viability, dose-response; series mostly up to 38.3 µM. Put shortly:
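Compounds were tested on trophozoites seeded at 100 cells/well and held 48 hrs at 37 deg C anaerobically. An ATP-based luminescent kit measured the remaining live cells.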
Turning to `CC1CC(C)CC(C)C(O)C(C#N)=CC=CCC(C2CCCC2C(=O)O)OC(=O)CC(O)C(C)C1` (stereo not drawn), the Potency was 0.326 µM (active). With `COc1ccc(OC(=O)N2C/C(=C/c3ccccc3)C(=O)/C(=C\c3ccccc3)C2)cc1`, the Potency is 1.16 µM (active). As to `NC(=O)c1cc(N2CC2)c([N+](=O)[O-])cc1[N+](=O)[O-]`, the Potency was 0.65 µM (active). With `O=[N+]([O-])c1ccc(-c2ccccc2)c([As](=O)(O)O)c1` the figure was 0.259 µM (active). Regarding `CC1Oc2cc3c(-c4c(O)cc(O)c5c(O)c6c(cc45)OC(C)C(C)C6=O)c(O)cc(O)c3c(O)c2C(=O)C1C` (stereo not drawn), the Potency was 1.03 µM (active). With `COC(COC(N)=O)C1=C(N2CC2)C(=O)C(C)=C(N2CC2)C1=O` (stereo not drawn) the figure was 0.729 µM (active); with `O=[N+]([O-])c1oc2ccc3ccccc3c2c1CCO`, 0.0516 µM (active). As for `Cc1ccc(C(c2nnnn2Cc2ccccc2)N2CC=C(c3ccc(F)cc3)CC2)cc1` (stereo not drawn), the Potency result was “inactive”. With `C[C@@H]1C[C@@H]([C@H](O)CC2CC(=O)NC(=O)C2)C(=O)[C@@H](C)C1` the figure was 0.183 µM (active); with `C[C@H]1C[C@@H](C)C(=O)[C@@H]([C@H](O)CC2CC(=O)NC(=O)C2)C1`, 0.0729 µM (active); with `Cc1nc2c(=O)n(C)c(=O)nc-2n(C)n1`, 0.259 µM (active). For `CCn1nc(/C=C/c2ccccc2)nc2c(=O)n(C)c(=O)nc1-2` the value was 0.146 µM (active); for `Cc1ccc(-c2nc3c(=O)n(C)c(=O)nc-3n(C)n2)cc1`, 0.103 µM (active); for `Cn1nc(-c2ccccc2)nc2c(=O)n(C)c(=O)nc1-2`, 0.163 µM (active). With `NN=C(N)N` the entry was “inactive”. For the molecule `Cc1cccc(-n2c(/C=C/c3ccc([N+](=O)[O-])o3)nc3ccccc3c2=O)c1`, the Potency is 1.63 µM (active). With `O=c1c2ccccc2nc(/C=C/c2ccc([N+](=O)[O-])o2)n1-c1ccc(O)cc1` the figure was 0.29 µM (active); with `CC1CN(c2ccc([N+](=O)[O-])c3cccnc23)CC(C)N1` (stereo not drawn), 1.3 µM (active); with `CN1CCN(c2ccc([N+](=O)[O-])c3cccnc23)CC1`, 1.03 µM (active). For `CCCCn1c(=O)c(C(=O)NCc2ccccc2OC)c(O)c2ccccc21` the value was “inactive”; for `[Hg+][c]1ccccc1`, 4.1 µM (active); for `CN1CCCN(c2ccc([N+](=O)[O-])nc2)CC1`, 6.5 µM (active).

As to `COC(=O)C12OCC34C(CC5C(C)=C(O)C(=O)CC5(C)C3C(O)C1O)OC(=O)C(OC(=O)/C=C(\C)C(C)C)C24` (stereo not drawn), the Potency was 0.579 µM (active). With `O=c1c2ccccc2nc(/C=C/c2ccc(O)cc2)n1-c1cccc(O)c1` the entry was “inactive”.

Take `Cc1nc2ccccc2c(=O)n1-c1cc([N+](=O)[O-])cc([N+](=O)[O-])c1`: the Potency is 10.3 µM (active).

As to `C=CC1CN2CCC1CC2[C@@H](OC(=O)c1ccc(OC)cc1)c1ccnc2ccccc12` (stereo partly drawn), the Potency was 0.818 µM (active). With `c1ccc2c(c1)[IH]c1ccccc1-2` the figure was 0.46 µM (active); with `CN(c1ccccc1)c1ccc([N+](=O)[O-])c2nonc12`, 0.41 µM (active).
